Screen size: about 13,000 compounds; about 3,200 (25%) showed an effect of 50% or more. This is one part of the list.
The compounds below were run on P. falciparum stage V gametocytes. Conditions: 48 h, 5 µM; inhibitor.
Parameters: BacTiter-Glo ATP luminescence viability of purified stage V gametocytes in 384-well plates, per cent inhibition versus DMSO
For COc1cccc(Cc2c(C)nc3nc(N)nc(N)c3c2C)c1 [TCMDC-137650], the “% Inhibition” value was 36.32%. With O=C(Nc1ccc(OC(F)(F)F)cc1)Nc1ccc([N+](=O)[O-])cc1 [TCMDC-123714] the “% Inhibition” value was -87.78%. With COc1ccc2c(NN=Cc3ccccc3Cl)cc(C)nc2c1 [TCMDC-142079] the “% Inhibition” value was 78.38%. For CN(c1cc(NC(=O)c2cccs2)ccn1)C1CCN(Cc2ccccc2)CC1 [TCMDC-135006], the “% Inhibition” value was 1.42%. In the case of CCNc1cc(C(=O)N[C@@H](Cc2ccccc2)[C@H](O)CNCc2cccc(OC)c2)c(OC)c(N2CCCCS2(=O)=O)c1 [TCMDC-134673], the “% Inhibition” value is reported as -8.62%. For CC(C)n1cc2c(ccc3nc(N)nc(N)c32)n1 [TCMDC-137865], the “% Inhibition” value was -36.93%. For O=C(O)C(F)(F)F.c1ccc(-c2ccc(CNCc3ccc(-c4cccc(-c5nc6ccccc6[nH]5)c4)cc3)s2)nc1 [TCMDC-132571], the “% Inhibition” value was 17.42%. CCCCNCc1ccc(-c2nc(CN(Cc3ccc(Cl)c(Cl)c3)S(=O)(=O)c3ccc(NC(C)=O)cc3)cs2)cc1 [TCMDC-141597] was tested, and the “% Inhibition” value was 93.87%. With O=C(Cc1c(-c2ccccc2)[nH]c2ccccc12)NC1CCC(CN2CCC(c3c[nH]c4ccccc34)CC2)CC1 (stereo not drawn) [TCMDC-139909] the “% Inhibition” value was 71.88%. In the case of CCCOc1ccccc1-c1nc2[nH]c3c(c2c(=O)[nH]1)CCN(C)C3 [TCMDC-138173], the “% Inhibition” value is reported as 5.306%. For Cc1[nH]nc2ccc(-c3cc(OC[C@@H](N)Cc4ccccc4)cnc3-c3ccccc3OCc3cccc(F)c3)cc12 [TCMDC-136224], the “% Inhibition” value was -9.479%. In the case of CCCC(C)c1ccc(N2C(N)=NC(N)=NC2(C)C)cc1 (stereo not shown) [TCMDC-137715], the “% Inhibition” value is reported as 12.27%. In the case of Cc1cc(C2CCN(CCCCNC(=O)c3ccc(-c4ccc(C#N)cc4)cc3)CC2)c(C)cc1O [TCMDC-138817], the “% Inhibition” value is reported as -58.22%. In the case of CCNc1cc(C(=O)N[C@@H](Cc2ccccc2)[C@H](O)CN[C@@H](C)c2cccc(OC)c2)cc(N2CCCC2=O)c1 [TCMDC-138824], the “% Inhibition” value is reported as -0.5109%. With Cc1noc(C)c1-c1ccc2c(Nc3ccc([N+](=O)[O-])cc3)c(C(N)=O)cnc2c1.Cl [TCMDC-136009] the “% Inhibition” value was -6.074%. O=C(NOCCCCOc1ccc(Cl)c(Cl)c1)c1ccccc1 [TCMDC-131761] was tested, and the “% Inhibition” value was -3.28%. O=C(NCc1cccc2ccccc12)C(c1cc2ccccc2o1)N1CCN(C(c2ccccc2)c2ccccc2)CC1 (stereo not shown) [TCMDC-141007] was tested, and the “% Inhibition” value was 25.05%. In the case of Cc1ccc2c(NN=Cc3ccc(N(C)C)cc3)cc(C)nc2c1 [TCMDC-142076], the “% Inhibition” value is reported as -47.79%. For O=C(/C=C/c1ccc(Cl)c(Cl)c1)NCCCCCN1CCC(NC(=O)Nc2cccc(F)c2)CC1 [TCMDC-135704], the “% Inhibition” value was -72.87%. For COCCCC1C(=O)OC2CCCC21 (stereo not drawn) [TCMDC-131981], the “% Inhibition” value was 9.495%. With CCN(CC)CCN(Cc1ccc(-c2ccc(C(F)(F)F)cc2)cc1)C(=O)Cn1cc(Cc2cnn(C)c2)c(=O)nc1/C=C/c1cccc(F)c1F [TCMDC-140964] the “% Inhibition” value was 99.53%. For O=C(Nc1cccc(C(F)(F)F)c1)c1cccc(S(=O)(=O)NCC2CCCN(Cc3ccccc3)C2)c1 (stereo not shown) [TCMDC-133685], the “% Inhibition” value was -6.422%. COc1ccc(CN2CCC(NCc3cccc([N+](=O)[O-])c3)CC2)cc1 [TCMDC-141201] was tested, and the “% Inhibition” value was 64.68%. For O=C(NC1CCCCC1)c1ccc(O)c(-c2cccc(C(F)(F)F)c2)c1 [TCMDC-140163], the “% Inhibition” value was -1.763%. For c1ccc(CN2CCN(CCCCNc3c4ccccc4nc4ccccc34)CC2)cc1 [TCMDC-138009], the “% Inhibition” value was 101.2%. For COc1ccc2nccc([C@@H](O)CN3CCC(NCc4cc5cc(OC(F)(F)F)ccc5[nH]4)CC3)c2c1 [TCMDC-140692], the “% Inhibition” value was 96.42%. With Cc1ccccc1C1CCN(C2CCC(NC(=O)c3cc4cc(Cl)ccc4o3)CC2)CC1 (stereo not shown) [TCMDC-134102] the “% Inhibition” value was -69.82%. O=C(/C=C/c1ccc(Cl)c(Cl)c1)N1CCC(CN2CCC(c3c[nH]c4ncccc34)CC2)CC1 [TCMDC-139846] was tested, and the “% Inhibition” value was 9.268%. In the case of NC1CCN(Cc2cccc(-c3ccc(-c4nc5ccc(C(F)(F)F)cc5[nH]4)cc3)c2)C1 (stereo not shown) [TCMDC-133837], the “% Inhibition” value is reported as 42.56%. With Cc1nc2nc(N)nc(N)c2c(C)c1Cc1ccc(Cl)cc1 [TCMDC-137659] the “% Inhibition” value was 18.29%. For CCNc1cc(C)nc(Nc2ccc(NC(=O)C3CCCC3)cc2)n1 [TCMDC-124980], the “% Inhibition” value was -0.5513%. O=C(Nc1cccc(-c2ccc(-c3nc4cc(F)ccc4[nH]3)s2)c1)c1cccnc1 [TCMDC-136931] was tested, and the “% Inhibition” value was -7.86%. For COc1ccccc1Cc1c(C)nc2nc(N)nc(N)c2c1C [TCMDC-137247], the “% Inhibition” value was 65.53%. For COCCNCc1ccc(-c2ccc3c(Nc4ccc(F)cc4Cl)ccnc3c2)o1 [TCMDC-138448], the “% Inhibition” value was 12.72%. In the case of Cn1ccnc1CCC(=O)Nc1ccc(Cl)cc1C(=O)Nc1ccc(Cl)cc1 [TCMDC-136703], the “% Inhibition” value is reported as 12.32%. CN(C)CCN(C)Cc1ccc(-c2ccc3c(Nc4ccc(Cl)cc4F)ccnc3c2)o1 [TCMDC-138388] was tested, and the “% Inhibition” value was 33.59%. In the case of Cn1c(-c2ccccc2)cc2c3c(N)nc(N)nc3ccc21 [TCMDC-137985], the “% Inhibition” value is reported as 110.7%. With COc1c(Br)cc(Br)cc1C(C)=O [TCMDC-123841] the “% Inhibition” value was -7.365%. With COc1ccc(Cl)cc1NC(=O)Nc1cc(C)nc2ccccc12 [TCMDC-125497] the “% Inhibition” value was -49.54%. Oc1ccccc1CN(CCCN(Cc1ccccn1)Cc1ccccc1O)Cc1ccccn1 [TCMDC-138469] was tested, and the “% Inhibition” value was 77.52%. COc1ccc(S(=O)(=O)NCCC2CCN(CCCCCNC(=O)C=Cc3ccc(Cl)c(Cl)c3)CC2)cc1 [TCMDC-139584] was tested, and the “% Inhibition” value was 28.62%. CCOC(=O)CCCOc1c(OC)cc(Cc2cnc(N)nc2N)cc1OC [TCMDC-137899] was tested, and the “% Inhibition” value was -8.343%. In the case of Cc1cccc2[nH]c(-c3cccc(-c4ccc(NC(=O)Nc5cccc(C#N)c5)cc4)c3)nc12 [TCMDC-133192], the “% Inhibition” value is reported as 2.358%.
